This is part of a sample that, as a whole, favours compounds with a hit. Of some 83,000 tested, about 20% had one in any assay.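 Percent growth is the endpoint: 0 to 100 indicates growth inhibition (40 means 60% inhibition), 0 means no net growth, and negative values indicate cell death.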 Activity calls are given as the source filed them. How the source made its calls: active means growth percent below 10; inactive means the rest.
Assays:
Assay in all cases: NCI-60 one-dose screen, 48 h (100 = growth as untreated, 0 = no growth, -100 = all killed)
Conditions in all cases: 10 µM unless noted
[1] = system: DU-145 prostate
[2] = system: K-562 leukemia
[3] = system: MALME-3M melanoma
[4] = system: MDA-MB-231 breast
[5] = system: RXF 393 renal
[6] = system: SF-268 CNS
[7] = system: SF-295 CNS
[8] = system: SF-539 CNS
[9] = system: UACC-257 melanoma
[10] = system: M14 melanoma
[11] = system: HCT-15 colon
[12] = system: HT29 colon
[13] = system: SNB-75 CNS
[14] = system: SNB-19 CNS
[15] = system: U251 CNS
[16] = system: PC-3 prostate
[17] = system: SK-MEL-5 melanoma
[18] = system: UACC-62 melanoma
[19] = system: LOX IMVI melanoma
[20] = system: SK-MEL-28 melanoma

Measured: growth

C#C[C@@]1(O)[C@@H](CO)O[C@@H](n2ccc3c(N)ncnc32)[C@@H]1O
inactive: [9] 17.3% | [20] 63.6%
active: [1] 3.75% | [2] 4.79% | [3] -13.2% | [4] -14.7% | [5] -33.6% | [6] 9.98% | [7] 5.82% | [8] 8.04% | [10] -38.6% | [11] 2.94% | [12] 2.83% | [13] -25.6% | [14] 7.29% | [15] 3.15% | [16] -21.4% | [17] -52.7% | [18] -16.5% | [19] -68.6%

CCOc1ccc(C2N(c3cc(OC)c(OC)c(OC)c3)C(=O)C2(F)F)cc1 (stereo not given)
active: [2] 8.49% | [17] 6.76%
inactive: [1] 30.1% | [3] 63.1% | [4] 46.1% | [5] 54.2% | [6] 52.4% | [7] 56.3% | [8] 10.8% | [9] 58.7% | [10] 27.5% | [11] 22.6% | [12] 12.3% | [13] 55.9% | [14] 54.1% | [15] 36.2% | [16] 37.3% | [18] 51.6% | [19] 27.6% | [20] 66.8%

COc1ccc2nc(-c3ccc(Cl)cc3)cc(-c3nnc(SC/C(=N/O)c4ccccc4)o3)c2c1
active: [5] 5.44%
inactive: [1] 29.7% | [2] 20.1% | [3] 25.5% | [4] 49.6% | [6] 55.3% | [7] 36.3% | [8] 43.5% | [9] 60.1% | [10] 25.2% | [11] 48.3% | [12] 27% | [13] 84.8% | [14] 68.4% | [15] 17.3% | [16] 30% | [17] 25.9% | [18] 49.1% | [19] 44.2% | [20] 44.2%

CCCCc1n(Cc2ccc3ccccc3c2)c2ccccc2[n+]1Cc1ccc2ccccc2c1
active: [1] -93.1% | [2] -73.2% | [3] -86.2% | [4] -88.2% | [5] -92.6% | [6] -80.5% | [7] -87.8% | [8] -94.3% | [9] -58.1% | [10] -81.4% | [11] -89.2% | [12] -74.8% | [13] -9.62% | [14] -92.5% | [15] -87.2% | [16] -76.8% | [17] -100% | [18] -92.3% | [19] -93.5% | [20] -92.9%

CN(C)c1ccc(-c2ccc3[nH]c(=O)nc(-c4ccc(F)cc4)c3c2)cn1
inactive: [1] 51.6% | [2] 11.9% | [3] 64.4% | [4] 47.7% | [5] 41.5% | [6] 45.5% | [7] 21.5% | [8] 24.2% | [9] 54.4% | [10] 22.7% | [11] 33.2% | [12] 11% | [13] 11.2% | [14] 36.2% | [15] 31.3% | [16] 41.7% | [17] 20.3% | [18] 28.4% | [19] 41.3% | [20] 69.2%

COc1ccc2oc(=O)cc(-c3nc4ccc(N)cc4[nH]3)c2c1
inactive: [1] 97.5% | [2] 119% | [3] 121% | [4] 74.2% | [5] 95.1% | [6] 87.5% | [7] 90.2% | [8] 82.3% | [9] 132% | [10] 114% | [11] 97.7% | [12] 97.3% | [13] 53.6% | [14] 90.9% | [15] 86.2% | [16] 81.1% | [17] 81.5% | [18] 91.5% | [19] 78.6% | [20] 111%

Cn1c2ccccc2c2c(OC(=O)c3ccccc3)c3c(nc21)-c1ccccc1C3
inactive: [1] 104% | [2] 104% | [3] 104% | [4] 85.6% | [5] 109% | [6] 96.4% | [7] 100% | [8] 102% | [9] 95.7% | [10] 93.8% | [11] 105% | [12] 92.1% | [13] 90.8% | [14] 105% | [15] 107% | [16] 87.3% | [17] 96.6% | [18] 92.5% | [19] 88.3% | [20] 111%

COc1cc2nc3c(=O)n(CCN(C)C)cnn3c(=O)c2cc1OC
inactive: [1] 108% | [2] 125% | [3] 99.4% | [4] 116% | [5] 108% | [6] 101% | [7] 99.5% | [8] 97.7% | [9] 107% | [10] 95.5% | [11] 103% | [12] 101% | [13] 76.4% | [14] 105% | [15] 107% | [16] 102% | [17] 98.7% | [18] 101% | [19] 97.9% | [20] 102%

COc1cc(C(=O)Nc2cc(O)c(C/C=C(\C)CCC=C(C)C)c(O)c2)cc2c1O[C@]1(C)CC[C@@H](O)C(C)(C)[C@H]1C2
inactive: [1] 27% | [6] 24.8% | [9] 24% | [13] 20.2% | [14] 32.2% | [16] 18.1% | [20] 25.8%
active: [2] -31.5% | [3] -5.78% | [4] -36.5% | [5] -40.3% | [7] -36.2% | [8] -41.7% | [10] -0.604% | [11] 1.55% | [12] -25.5% | [15] 6.63% | [17] -39.6% | [18] 0.641% | [19] -33.8%

COc1ccc2nc(-c3ccc(Cl)cc3)cc(-c3nnc(SCC(=O)Nc4ccc(/C(C)=N\O)cc4)o3)c2c1
inactive: [1] 25.9% | [2] 15.9% | [3] 15.1% | [4] 39.7% | [5] 39.7% | [6] 33.1% | [7] 43% | [8] 68.4% | [9] 44.4% | [10] 30.3% | [11] 23.6% | [12] 24.5% | [13] 39.9% | [16] 13.7% | [17] 71.5% | [18] 45.2% | [19] 25.3% | [20] 72.6%
active: [14] -18.2% | [15] -15.2%

OCCNc1nc(NCCO)nc(Nc2ccc(C3=NN(c4ccc(Cl)cc4)C(c4ccc(Cl)cc4)C3)cc2)n1 (stereo not given)
active: [5] -26.1%
inactive: [1] 51.9% | [2] 13.3% | [3] 70.1% | [4] 63.7% | [6] 53% | [7] 12.2% | [8] 36.6% | [9] 72.9% | [10] 63.9% | [11] 48.4% | [12] 30.5% | [13] 51.1% | [14] 78.1% | [15] 43% | [16] 32.8% | [17] 78.2% | [18] 77.9% | [19] 28.2% | [20] 54.4%

COc1ccc(-c2cc(-c3nnc(SCC(=O)Nc4ccc(/C(C)=N\O)cc4)n3-c3ccccc3)c3cc(OC)ccc3n2)cc1
active: [19] -36.4%
inactive: [1] 85% | [2] 48% | [3] 105% | [4] 46.1% | [5] 83.6% | [6] 71.4% | [7] 80.3% | [8] 82.6% | [9] 71% | [10] 70.1% | [11] 70% | [12] 79.8% | [13] 80.3% | [14] 77.9% | [15] 78.1% | [16] 61.1% | [17] 83.8% | [18] 49% | [20] 95.4%

CCSc1nc(Cl)c(C#N)c(-c2ccc(F)cc2)n1
inactive: [1] 104% | [2] 37.7% | [3] 106% | [4] 105% | [5] 103% | [6] 94.9% | [7] 97.7% | [8] 92.7% | [9] 93.8% | [10] 82.3% | [11] 88.1% | [12] 92.6% | [13] 80.3% | [14] 92.7% | [15] 91.6% | [16] 98.9% | [17] 97.1% | [18] 93.4% | [19] 87.1% | [20] 101%

O=C1CS/C(=N/c2nnc(-c3ccc(O)cc3)s2)N1
inactive: [1] 110% | [2] 95.6% | [3] 101% | [4] 109% | [5] 125% | [6] 108% | [7] 93.9% | [8] 102% | [9] 100% | [10] 103% | [11] 101% | [12] 103% | [13] 111% | [14] 108% | [15] 101% | [16] 99.5% | [17] 102% | [18] 108% | [19] 92.2% | [20] 110%

CN(C)CCCn1c2c(c3cc(-c4ccco4)ccc3c1=O)C(=O)c1ccccc1-2
active: [2] -75.1%
inactive: [1] 66.8% | [3] 113% | [4] 53.3% | [5] 75.5% | [6] 72.3% | [7] 82.6% | [8] 63.9% | [9] 102% | [10] 81.2% | [11] 54.4% | [12] 21% | [13] 62.4% | [14] 69.2% | [15] 80.4% | [16] 60% | [17] 78.3% | [18] 50.9% | [19] 60.9% | [20] 103%

Reference: PubChem BioAssay (NCI)
